# Results as given in PubChem BioAssay (NCI).
# The panel holds about 83,000 compounds, 20% with a hit somewhere; the sample as a whole holds those more often.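 48-hour exposure, single concentration, 96-well plates; percent growth endpoint where 0 means no net growth. Active: below 10.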 A number with no mark means an inactive call. The source made the active and inactive calls.
# Tests used:
# Assay in all cases: NCI-60 one-dose screen, 48 h (100 = growth as untreated, 0 = no growth, -100 = all killed)
# Settings in all cases: 10 µM unless noted
# [1] = system: HCT-15 colon
# [2] = system: HT29 colon
# [3] = system: SNB-75 CNS
# [4] = system: SNB-19 CNS
# [5] = system: U251 CNS
# [6] = system: PC-3 prostate
# [7] = system: UACC-62 melanoma
# [8] = system: LOX IMVI melanoma
# [9] = system: SK-MEL-28 melanoma
# [10] = system: SK-MEL-2 melanoma
# [11] = system: EKVX NSCLC
# [12] = system: SN12C renal
# [13] = system: UO-31 renal
# [14] = system: TK-10 renal
# [15] = system: ACHN renal
# [16] = system: A498 renal
# [17] = system: CCRF-CEM leukemia
# [18] = system: MOLT-4 leukemia
# [19] = system: CAKI-1 renal
SMILES,growth [1],growth [2],growth [3],growth [4],growth [5],growth [6],growth [7],growth [8],growth [9],growth [10],growth [11],growth [12],growth [13],growth [14],growth [15],growth [16],growth [17],growth [18],growth [19]
N#Cc1nnn(-c2ccc(S(N)(=O)=O)cc2)c1NC(=O)CCl,96%,102%,85.5%,96.3%,92.3%,89.7%,96.6%,94.6%,104%,106%,91.4%,88.3%,86.5%,96.4%,108%,91.5%,88.8%,92.4%,
CCOC(=O)C(C)(C#N)C1C=CCCC1 (centres undefined),91.3%,94.7%,78.3%,87.9%,106%,94.2%,97.7%,,96.2%,96.5%,,95%,84%,83.2%,92.3%,63.2%,84.6%,98%,75.1%
O=C(O)COc1ccc(Cl)cc1C1CCCCC1,106%,104%,88.1%,99.9%,102%,102%,95.6%,,108%,103%,117%,98.5%,87.6%,101%,107%,90.2%,92.1%,87.9%,99.4%
CC(C)(C)CC(C)(C)c1ccc(OCCOCC[N+](C)(C)Cc2ccccc2)cc1,95.2%,-50.5% (active),-26% (active),-89% (active),-88.5% (active),-13.9% (active),-98.5% (active),,-67% (active),-69.4% (active),22.3%,-29.2% (active),86.1%,-0.335% (active),73.2%,17.7%,-25.8% (active),-20% (active),
Cc1cc(N2CCN(c3ccnc4cc(Cl)ccc34)CC2)nc(N2CCOCC2)n1,73.6%,67.6%,88.9%,82.6%,93.9%,51.9%,84.3%,,104%,105%,,86%,44.7%,89.9%,86.1%,37.2%,92.3%,66.7%,85.9%
CN(C)c1ccc(NC(=O)c2ccc(/C=C/C(=O)c3ncc[nH]3)cc2)cc1,16.2%,11.6%,68.7%,28.3%,11.8%,68.1%,70.5%,14.7%,95.3%,92%,73%,,37.9%,74%,71.4%,94.1%,4.98% (active),27.1%,
